Experimental findings from ChEMBL document CHEMBL4888484, “Replenishing the malaria drug discovery pipeline: Screening and hit evaluation of the MMV Hit Generation Library 1 (HGL1) against asexual blood stage Plasmodium falciparum ,using a nano luciferase reporter read-out” (2022) are described below.

Several values for one entry are separate records, joined by “and”; a condition that tells them apart may be missing. Equal entries are not always repeated. In all, about 150,000 compounds went through this assay and about 540 (0.36%) showed an effect of 50% or more. The full list was thinned out, with strong results kept by preference.

This assay has as its system Plasmodium falciparum. Kind of assay: Primary screen in NF54 nanoGlo assay, in single point, at 2uM, 72h; a lower Z score goes with more inhibition. In kind it is functional, Erythrocyte. The note with it: timepoint 72 hour.

As to `CCN1CCN(C(=O)c2cnc(-c3ccc(F)cc3)nc2N(C)C)CC1`, the % Inhibition (in general, the relative decrease from the control value, in per cent) is 3% and the Z score is listed as -0.5.

With `CC(=O)Nc1ccc(C)cc1S(=O)(=O)N1CC=C(c2c(C)n(Cc3ccccc3C)c3ccccc23)CC1`, the “% Inhibition” value is 92% and the Z score is -8.31.

Regarding `Cc1cc(C)cc(NC(=O)Cn2ccc3ccc(-c4nnc(C)o4)cc32)c1`, the “% Inhibition” value is recorded as 2% and the Z score is on record as -0.2.

On to `CCOc1cccc2c1OC[C@@H](C(=O)N1CCCS1(=O)=O)C2`, for which the “% Inhibition” value was -7% and the Z score was 1.2.

On to `COc1ccc(Br)c(S(=O)(=O)NCC2(C)CCC2)c1`, for which the “% Inhibition” value is recorded as 1% and the Z score is -0.23.

Regarding `Cc1ccc(Nc2nc(N)nc(Cn3cnc(C)c3C)n2)cc1`, the “% Inhibition” value is recorded as -3% and the Z score is reported as 0.51.

Take `COc1cc(NC(=O)N2Cc3cn[nH]c3CC(C)(C)C2)c(C)c(OC)c1`: the “% Inhibition” value was determined as 13% and the Z score was -1.52.

For `O=C(Nc1cccc2cccnc12)c1csnn1`, the “% Inhibition” value worked out at 6% and the Z score is recorded as -1.1.

With `CC(NC(=O)NC(C)c1ccc(-c2cccnc2)cc1)c1ccncc1` (stereo not given), the “% Inhibition” value is on record as 7% and the Z score is -1.01.

For the molecule `Cc1ccc(CCN2CCC[C@@H]2C(=O)O)cc1`, the “% Inhibition” value is listed as 3% and the Z score turned out to be -0.5.

On to `Cc1ccc(C)c(Cn2c(C(=O)Nc3ccccc3)cc3cc(NC(=O)c4ccco4)ccc32)c1`, for which the “% Inhibition” value came to 2% and the Z score is given as -0.19.

As for `c1ccc(-c2nc3c(c(N4Cc5ccccc5C4)n2)CCNC3)nc1`, the “% Inhibition” value was -4% and the Z score is listed as 0.52.

As for `OC1CCC(NC(=NC2CC2)NCc2ccccc2F)CC1` (stereo not given), the “% Inhibition” value is on record as -9% and the Z score was 1.4.

In the case of `Cc1ccc(CS(=O)(=O)N2CCC3CCN(C)CC32)c(F)c1` (stereo not given), the “% Inhibition” value is given as -7% and the Z score came out at 1.13.

For the molecule `Cn1c(-c2ccccc2)cn2cc(-c3ccc(Cl)cc3)nc12`, the “% Inhibition” value is 54% and the Z score was -1.03.

Regarding `Cc1cc(C)nc(-n2nc(C)c(CCc3ccccc3)c2O)n1`, the “% Inhibition” value was 32% and the Z score is given as -3.67.

Take `CC(=O)c1cccc(-c2ccc3c(cnn3CC(=O)Nc3ccnn3C)c2)c1`: the “% Inhibition” value stood at -12% and the Z score is 1.94.

Regarding `COC(=O)c1ccc(C[N+]2(C[C@H]3COC4(CCCCC4)O3)CCCC2)cc1`, the “% Inhibition” value is given as -5%. In addition, for the setting “2 µM”, the Z score is 0.44 and 0.65.

Regarding `Cc1onc(-c2ccccn2)c1C(=O)NC1CCCCC1`, the “% Inhibition” value is 12% and the Z score is -2.28.

For the molecule `Cn1ccnc1[C@@H]1CCCN1Cc1nccn1Cc1ccccc1`, the “% Inhibition” value was 50% and the Z score is recorded as -4.75.

Consider `COc1ccc(-c2nn3c(N4CCCCCC4)cc(C)nc3c2C)cc1OC`, for which the “% Inhibition” value is given as -8% and the Z score is listed as 1.59.

`O=C(Cc1ccc(N(Cc2cccc(F)c2)C(=O)c2cccc(F)c2)cc1)NCCN1CCCCC1`: the “% Inhibition” value is listed as 57% and the Z score is given as -2.67.

For the molecule `O=C(COc1ccccc1Cl)Nc1ccc(C2(c3ccc(NC(=O)COc4ccccc4Cl)cc3)c3ccccc3-c3ccccc32)cc1`, the “% Inhibition” value came to 38% and the Z score is recorded as -1.02.

As for `CC(C)(C)c1ccc(=O)n(CC2CN(c3cnsn3)C2)n1`, the “% Inhibition” value was -16% and the Z score was 2.38.

`NC(=O)C[C@H]1CCN(c2nc(-c3ccccn3)nc3c2CCC3)C1`: the “% Inhibition” value is on record as -8% and the Z score was 1.56.

Regarding `CN1CC[C@@H](CNC(=O)c2ccnc3c2ncn3C)[C@@H]1c1cccnc1`, the “% Inhibition” value is recorded as 1% and the Z score was -0.18.

As to `CN(C)c1ccc(NC(=O)C2(N(Cc3ccccc3)C(=O)Cn3nnc4ccccc43)CCCCC2)cc1`, the “% Inhibition” value was determined as 51% and the Z score was 0.77.

As to `Cc1ncsc1CN(C)[C@@H](C(=O)O)c1ccsc1`, the “% Inhibition” value is on record as 3% and the Z score stood at -0.57.

In the case of `CC(Cc1ccccc1Cl)C(=O)NC1CCN(C(=O)Nc2ccccc2)C1` (stereo not given), the “% Inhibition” value was -1% and the Z score turned out to be 0.11.

Regarding `NC(=O)[C@@H]1CN(Cc2ccc(-c3ccc(Cl)cc3)s2)CCO1`, the “% Inhibition” value is recorded as -11% and the Z score is 1.78.

As for `CN(CC(c1ccccc1)c1ccccc1)[C@H]1COC[C@@H]1O`, the “% Inhibition” value amounted to -10% and the Z score is given as 1.87.

As for `Oc1ccc(-c2cc(O)cc(CC[C@H]3CCCCN3)c2)nc1`, the “% Inhibition” value was -14% and the Z score stood at 1.77.

With `COC1CCCC1NC(=O)Nc1ncc(Br)cc1C` (stereo not given), the “% Inhibition” value is 74% and the Z score was -9.34.

For `CN1CCN(S(=O)(=O)N[C@@H](CO)c2ccc(F)cc2)CC1`, the “% Inhibition” value was -12% and the Z score was 2.47.

Consider `Cc1c(C)n(CC(O)CNC(C)c2ccccc2)c2c(Cl)cccc12` (stereo not given), for which the “% Inhibition” value is recorded as 59% and the Z score is -7.71.

Turning to `CCc1cccc(NC(=O)N2CCN(C3=CC4=NC[C@H](C)N4C=N3)CC2)c1`, the “% Inhibition” value was found to be 58% and the Z score is -5.02.

On to `O=C(CN1C(=O)CCC1=O)N1CCN(S(=O)(=O)c2ccc(Br)cc2)CC1`, for which the “% Inhibition” value amounted to -14% and the Z score is 1.24.

On to `Cc1nc(CNC(=O)c2nc3ccccc3[nH]c2=O)cs1`, for which the “% Inhibition” value was 5% and the Z score turned out to be -0.75.

Turning to `O=C(N[C@H]1CCc2[nH]c3ccc(Br)cc3c2C1)c1ccc(Cl)c(Cl)c1`, the “% Inhibition” value was found to be -9% and the Z score is given as 1.26.

As to `COc1ccc(Cl)cc1C(=O)Nc1ccnn1C[C@H]1CCOC1`, the “% Inhibition” value is 3% and the Z score came to -0.37.
